# Experimental data from PubChem BioAssay (NCI).
# This is part of a sample that, as a whole, favours compounds with a hit. Of some 83,000 tested, about 20% had one in any assay.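 Assay: single dose, 48 h. Readout: percent growth (0 = no net growth; negative = cell death). Active: <10.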 Active and inactive are the calls of the source.
# Tested on: SR leukemia
# Assay: NCI-60 one-dose screen, 48 h (100 = growth as untreated, 0 = no growth, -100 = all killed)
# Settings: 10 µM unless noted
row,Structure (SMILES),growth
1,O=C(N/N=C/c1ccncc1)c1ccc(C(F)(F)F)nc1Nc1cccc(C(F)(F)F)c1,2.02% (active)
2,COC(=O)[C@]12CC[C@@H](C)[C@H](C)[C@@H]1C1=CC[C@@H]3[C@@]4(C)C(C=O)=C[C@@](C)(COC(C)=O)[C@@H]4C(=O)C[C@@]3(C)[C@]1(C)CC2,48.3% (inactive)
3,O=C(Nc1ccccc1)Nc1cccc(Oc2nnc(Cl)c3ccccc23)c1,18% (inactive)
4,N#Cc1c(-c2ccccc2)cc(-c2ccc(Nc3nc(Nc4ccc(F)cc4)nc(Nc4ccc(F)cc4)n3)cc2)nc1N,0.591% (active)
5,CCn1c(C)nc2cc(C(N)=O)ccc21,104% (inactive)
6,O=C(/C=C/c1ccco1)c1ccc(Nc2nc(Nc3ccc(F)cc3)nc(Nc3ccc(Cl)cc3)n2)cc1,0.269% (active)
7,CC/C=C\C[C@H](O)C/C=C1/C(=O)C=C[C@@H]1C/C=C\CCCC(=O)OC,-4.28% (active)
8,N#Cc1c(-c2cccc(Cl)c2)cc(-c2cccc(Cl)c2)[nH]c1=O,29.6% (inactive)
9,O=C1CC(N2C(=O)/C(=C/C(Cl)=C\c3ccc([N+](=O)[O-])cc3)SC2=S)C(=O)N1c1ccc(O)cc1 (stereo not drawn),-13.4% (active)

# Tested on: RPMI-8226 leukemia
# Assay: as above
# Settings: 10 µM unless noted
row,Structure (SMILES),growth
1,CC1CC2Oc3ccc(Cl)cc3C(=O)N2O1 (stereo not drawn),91.1% (inactive)
2,COc1cccc(C(=O)NCCNc2cc(-c3cn(-c4ccccc4)nc3-c3cccc(OC)c3)ccn2)c1,39.1% (inactive)
3,CN(C)c1ccc(-c2ccc3[nH]c(=O)nc(-c4ccccc4)c3c2)cn1,56.5% (inactive)
4,CCN(CC)CCCCCCNc1cc(OC)c(Cl)c2cccnc12,75.3% (inactive)
5,NC(=N\N=C/c1ccccc1[N+](=O)[O-])/C(N)=N\N=C/c1ccccc1[N+](=O)[O-],88.2% (inactive)
6,C[n+]1cc2cc(C(N)=O)[nH]c3c(=N)c(Cl)c(N)c1c23,73% (inactive)
7,COc1ccc(C2=Nc3c(N)ncnc3NC(c3ccc4c(c3)OCO4)C2)cc1 (stereo not drawn),61.5% (inactive)
8,CCN(CC)CCN1C(=O)c2c(c(C)c3c(oc4cc(O)ccc43)c2C)C1=O,-36.3% (active)
9,O=C(Nc1ccccc1Cl)Oc1ccc(-c2ccccc2)cc1,94.2% (inactive)
10,O=C1/C(=C/c2ccc(F)cc2)C=C(c2ccccc2)N1CCc1ccccc1,89.3% (inactive)
11,Cc1cc(Cl)ccc1Nc1nc(C(F)(F)F)ccc1C(=O)N/N=C/c1ccc(N(C)C)cc1,-26.1% (active)
12,CCN1CCN(c2cc(C)nc(NCc3cc(Nc4ccnc5cc(Cl)ccc45)ccc3F)n2)CC1,74.4% (inactive)
13,CCN(CC)CCN1CC(O)=C(c2nc(-c3ccc(Cl)cc3)cs2)C1=N,13.6% (inactive)
14,CC(=O)n1c(-c2ccc(Cl)cc2)nc2c(c1=O)C(c1ccc(Cl)cc1)c1sc3c(Cl)cccc3c1O2 (stereo not drawn),0.984% (active)
15,CCN(CC)CCn1nc2c3c(cccc3c1=O)-c1ccccc1-2,24.9% (inactive)
16,Cc1cc(Cl)nc(NCc2cc(Nc3ccnc4cc(Cl)ccc34)ccc2F)n1,33.1% (inactive)
17,O=C(NCCCNc1cc(-c2cn(-c3ccccc3)nc2-c2cccc(O)c2)ccn1)c1ccccc1,-7.45% (active)
18,COc1ccc(-c2cc(-c3cc(OC)ccc3OC)nc(SCC(=O)c3ccccc3)c2C#N)cc1,105% (inactive)
19,Nc1cc2c3c(cccc3c1)C(=O)N(CCN1CCCC1)C2=O,7.72% (active)
20,COc1ccc(-c2csc(C3=C(O)CN(CCCN4CCCC4=O)C3=N)n2)cc1OC,85.5% (inactive)
21,CCCCn1c(=O)c2c(nc(NCCc3ccc(O)c(O)c3)n2CCC)n(CCCC)c1=O,74.8% (inactive)
22,N#C/C(=C/C=C/c1cccc(Cl)c1)S(=O)c1ccccc1 (stereo not drawn),-13.4% (active)
23,O=C1OC(c2nc3ccccc3s2)=C/C1=C\c1ccc(O)cc1,114% (inactive)
24,CC/C=C\CCC/C=C1/C(=O)C=C[C@@H]1C/C=C\CCCC(=O)O,6.36% (active)
25,CC(=O)C(C)Cc1cc2c(cc1C)C(C)(C)CCC2(C)C (stereo not drawn),100% (inactive)
26,O=[N+]([O-])c1ccc(C2CC(c3ccccc3)=Nc3ccccc3S2)cc1 (stereo not drawn),-6.89% (active)
27,COc1ccc(-c2nc3c(c(=O)n2C(C)=O)C(c2ccc(Cl)cc2)c2sc4c(Cl)cccc4c2O3)cc1 (stereo not drawn),2.22% (active)
28,FC(F)(F)c1cc(Nc2ccc3cc(OCCCN4CCOCC4)ccc3n2)ccc1Cl,7.22% (active)
29,CC(C)CCC[C@@H](C)[C@H]1CC[C@H]2[C@@H](Nc3ccc(O)cc3)CCC[C@]12C,96.6% (inactive)
